Bioassay records deposited in PubChem by NMMLSC.
Rab2 wt GTP: changes GTP binding to wildtype dog Rab2A, up or down; GTP binding activity, % at 10 µM; GST-Rab2 wt beads, Bodipy-GTP binding, flow cytometry; actives 0.19% (n = 190,000); AID 760; P61105;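 active = GTP binding activity at least 20 points away from 100%, either lowered or raised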;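 note: 0% = beads with excess unlabeled GTP and 100% = no-compound control corrected for plate trend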
HRas wt GTP: modulators of GTP binding to human HRas wildtype. P01112. GST-Ras wt beads, Bodipy-FL-GTP binding, flow cytometry; actives lie on both sides. actives 0.14% (n = 190,000). GTP binding activity, % at 10 µM;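 active = GTP binding activity at least 20% away from the 100% baseline, either lowered as inhibitor or raised as activator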;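 note: 0% = unlabeled GTP competition control and 100% = no-compound control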
Target sequence (P01112 whole entry, looked up): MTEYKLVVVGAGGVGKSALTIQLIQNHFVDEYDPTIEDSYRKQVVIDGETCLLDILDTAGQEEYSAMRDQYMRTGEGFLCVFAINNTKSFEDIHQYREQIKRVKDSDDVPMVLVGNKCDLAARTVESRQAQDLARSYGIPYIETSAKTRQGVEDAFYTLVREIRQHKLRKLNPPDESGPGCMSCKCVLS
Rab7 wt GTP bind: dog Rab7 wildtype GTP binding, inhibitors and activators; actives 0.055% (n = 190,000); GTP binding activity (percent of control), % at 10 µM; GST-Rab7 beads, fluorescent GTP binding, flow cytometry; actives lie on both sides; untreated = 100%, excess cold GTP = 0%; AID 758;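 active = fluorescent GTP binding to Rab7 beads changed by at least 20 points from the 100% baseline, either direction, mostly lower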;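 note: median green fluorescence of bound Bodipy-FL-GTP per Rab7 bead population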
Rac1 act GTP bind: human Rac1 activated mutant GTP binding change; percent activity (GTP binding), % at 10 µM; actives 0.11% (n = 190,000); GST-Rac1 activated beads, fluorescent GTP binding, flow cytometry; actives lie on both sides; 100% means binding = to untreated wells; AID 764; P63000;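 active = GTP binding at least 20 percentage points away from the 100% baseline, in either direction, so actives lie on both sides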
Cdc42 wt GTP: human Cdc42 wildtype GTP binding change, either direction; P60953; GST-Cdc42 beads, Bodipy-GTP binding, flow cytometry; actives lie on both sides; percent activity (GTP binding), % at 10 µM; actives 0.2% (n = 190,000); AID 761;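 active = percent activity GTP binding at least 20 points away from the 100% baseline, either down as inhibitor or up as activator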;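 note: median bead fluorescence of bound Bodipy-FL-GTP at 100 nM; 0% = excess unlabeled GTP control and 100% = no compound control; below 100% means less GTP binding so inhibitor and above means activator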
Target sequence (P60953 whole entry, looked up): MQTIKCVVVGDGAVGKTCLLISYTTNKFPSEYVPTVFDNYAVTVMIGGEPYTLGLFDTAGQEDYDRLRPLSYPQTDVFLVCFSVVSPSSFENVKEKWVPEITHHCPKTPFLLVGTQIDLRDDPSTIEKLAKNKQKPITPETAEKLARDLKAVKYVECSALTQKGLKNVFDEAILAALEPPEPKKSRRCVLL
Rac1 wt modul: alters GTP binding to wildtype human Rac1 | GST-Rac1 beads, fluorescent GTP binding, flow cytometry; actives lie on both sides; 0 = cold GTP competed, 100 = untreated | GTP binding activity (% of control), % at 10 µM | actives 0.27% (n = 190,000) | AID 757;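 active = GTP binding activity at least 20 points away from the 100% control level, either lower or higher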
* marks the source's active call; other numbers are inactive results; ? = inconclusive; [ ] = another dose, or the depositor's remark. Shown are actives, neighbours in structure and some others; about 0.38% of the full set was active somewhere.

SMILES	Rab2 wt GTP	HRas wt GTP	Rab7 wt GTP bind	Rac1 act GTP bind	Cdc42 wt GTP	Rac1 wt modul
O=S1(=O)N=C(N(CCO)/N=C/C=C/c2ccccc2)c2ccccc21	72.0*	70.0*	84.0	80.0	79.0*	61.0*
O=C(COC(=O)c1ccc2c(c1[N+](=O)[O-])C(=O)c1ccccc1C2=O)NC1CC1	73.0*	76.0*	91.0	83.0	73.0*	70.0*
Cc1cc(-c2n[nH]c(=S)n2/N=C/c2cc([N+](=O)[O-])ccc2Cl)n[nH]1	74.0*	77.0*	87.0	85.0	85.0	71.0*
Nc1nn2c(-c3ccccc3)cc(=O)[nH]c2c1N=Nc1ccc(Br)cc1	75.0*	82.0	85.0	76.0*	75.0*	76.0*
Cc1cc(NC(=O)CSc2nc(-c3ccccc3Cl)nc3c2c(=O)n(C)c(=O)n3C)no1	100.0	98.0	104.0	99.0	94.0	101.0
Cn1c(SCc2nnc(-c3ccccc3)o2)nc2ccccc21	103.0	100.0	106.0	100.0	101.0	102.0
COc1cc(/C=C2\SC(c3ccccc3)=NC2=O)cc(Cl)c1O	77.0*	81.0	88.0	81.0	78.0*	81.0
O=S(=O)(Nc1cccc(-c2cn3cccnc3n2)c1)c1ccc(-c2ccccc2)cc1	95.0	97.0	96.0	94.0	93.0	95.0
CCc1ccc(OS(=O)(=O)c2cn(C)c(=O)n(C)c2=O)cc1	97.0	96.0	103.0	96.0	95.0	96.0
N#Cc1c(=O)c2nc(NCc3ccccc3)ncc2n2ccccc12	80.0	83.0	85.0	90.0	84.0	79.0*
Cc1ccccc1OCCn1cc(/C(N)=N/O)c2ccccc21	90.0	93.0	95.0	92.0	89.0	90.0
CCOC(=O)Cc1csc(NC(=S)NC(=O)C(C)(C)C)n1	99.0	103.0	99.0	99.0	101.0	104.0
COc1cc2ncnc(NCc3cccs3)c2cc1OC	98.0	98.0	109.0	94.0	95.0	91.0
Cc1ccc(N=Nc2c(=O)[nH]n3c(C)cc(C)nc23)cc1	100.0	97.0	99.0	95.0	100.0	98.0
CCc1ccc(NS(=O)(=O)c2ccc3[nH]cc(C(=O)N4CCc5ccccc54)c(=O)c3c2)cc1	93.0	93.0	91.0	95.0	70.0*	92.0
Cc1ccc(S(=O)(=O)N2CC3(C)CN(S(=O)(=O)c4ccc(C)cc4)CC(C)(C2)C3O)cc1 (stereo unspecified)	100.0	101.0	104.0	101.0	126.0*[activator]	108.0
COc1ccc([N+](=O)[O-])cc1NC(=O)Cc1ccc(Cl)cc1	99.0	101.0	98.0	101.0	98.0	100.0
O=C(O)c1ccccc1C(=O)OCc1ccccc1	134.0*[activator]	136.0*[activator]	?	?	115.0	160.0*[activator]
O=C(OC1CCCCC1)c1ccc(NC(=O)C2CCCCC2)cc1	99.0	97.0	95.0	99.0	79.0*	99.0
Cc1ccc(Cc2cnc(NC(=O)/C(C#N)=C/c3ccc(-c4ccc([N+](=O)[O-])cc4)o3)s2)cc1	83.0	82.0	79.0*	83.0	82.0	84.0
CCOC(=O)C1(Cc2cccc(OC)c2)CCN(Cc2cccc(OC)c2O)CC1	99.0	101.0	102.0	97.0	99.0	102.0
Cc1ccc(N=Nc2c(N)[nH]n3c(=O)cc(-c4ccccc4)nc23)cc1	78.0*	85.0	83.0	77.0*	79.0*	79.0*
O=C(NCc1ccco1)/C(=C\C=C\c1ccccc1)NC(=O)c1ccccc1Br	97.0	98.0	107.0	94.0	96.0	100.0
N#C/C(=C\c1ccco1)c1nc2ccccc2s1	99.0	100.0	96.0	99.0	98.0	100.0
CCOC(=O)c1ccc(NC(=O)N2CCN(c3cccc(OC)c3)CC2)cc1	95.0	96.0	99.0	92.0	93.0	97.0
SMILES	Rab2 wt GTP	HRas wt GTP	Rab7 wt GTP bind	Rac1 act GTP bind	Cdc42 wt GTP	Rac1 wt modul
COc1cc(/C=C2/C(C)=C(C#N)c3nc(N)c(C#N)c(C)c32)ccc1OCC(=O)O	81.0	85.0	87.0	80.0	80.0	87.0
COc1cc2[nH]c(=S)n(CC3CCCO3)c(=O)c2cc1OC (stereo unspecified)	105.0	104.0	104.0	99.0	104.0	104.0
Cc1cc(C)n2ncc(C(=O)O)c2n1	80.0	82.0	92.0	94.0	78.0*	92.0
Cn1cc(C(=O)N2CCc3ccccc3C2)c(=O)c2cc(S(=O)(=O)N3CCCCC3)ccc21	111.0	111.0	104.0	103.0	110.0	121.0*[activator]
Nc1[nH]nc2ncc3cc4ccccc4nc3c12	82.0	85.0	88.0	83.0	80.0	68.0*
Cc1ccc(C)c(OCCn2cc(C(=O)O)c3ccccc32)c1	138.0*[activator]	129.0*[activator]	136.0*[activator]	136.0*[activator]	140.0*[activator]	170.0*[activator]
CC(=O)Oc1ccc(-c2cccc(C(=O)N(C)c3ccc(O)cc3)c2)cc1	97.0	98.0	109.0	93.0	97.0	100.0
COc1ccc(C(=O)Nc2ccccc2C(=O)N2CCCCC2C)cc1 (stereo unspecified)	102.0	102.0	108.0	95.0	98.0	101.0
O=C(O)C(CC1CCCCC1)N1CCS(=O)(=O)CC1 (stereo unspecified)	95.0	93.0	93.0	96.0	96.0	94.0
Nc1nc(CN2CCN(c3ccccc3F)CC2)nc(N2CCCc3ccccc32)n1	83.0	87.0	88.0	80.0	79.0*	87.0
Nc1[nH]n2c(=O)c3c(nc2c1N=Nc1ccc(Cl)cc1)CCCC3	81.0	86.0	89.0	84.0	86.0	74.0*
O=C(Cn1cnc2scc(-c3ccc(Br)cc3)c2c1=O)N1CCOCC1	96.0	97.0	105.0	92.0	96.0	90.0
O=S(=O)(CC(CN1CCOCC1)N1CCOCC1)c1ccccc1 (stereo unspecified)	55.0*	58.0*	23.0*	53.0*	60.0*	56.0*
OC(CN1CCN(Cc2ccc3c(c2)OCO3)CC1)c1c[nH]c2ccccc12 (stereo unspecified)	107.0	107.0	94.0	105.0	116.0	122.0*[activator]
CCOC(=O)c1cc(C(=O)OCC)c(=O)[nH]c1C	100.0	97.0	97.0	100.0	107.0	111.0
O=C(CCc1ccccn1)N1CCCC(CNS(=O)(=O)c2cccs2)C1 (stereo unspecified)	62.0*	60.0*	62.0*	53.0*	61.0*	54.0*
CC1=CC(=O)C=C(C)C1=NOS(=O)(=O)c1ccccc1	88.0	92.0	90.0	78.0*	91.0	89.0
Cc1nn(Cc2ccccc2)c(C)c1NC(=O)CSc1nc2c(c(C(F)(F)F)n1)CCc1ccccc1-2	83.0	85.0	92.0	88.0	84.0	75.0*
